This is an account of results in PubChem BioAssay.

SMILES strings stand for the structures. The source made the active and inactive calls.

Assay [1] in a line: optical density shifts of acrAB sulA E. coli – strain DRC41, OD650, 48 h, E. coli filamentation inducer project, primary screen (AID 1152).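 Also: E. coli MC1000 strain DRC41 lacking acrAB efflux pump and sulA.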 Particulars: higher = more signal, called active from +8 up or from −8 down.
Assay [2] can be described thus: probe aLefty1 binding on compound microarray – biochemical, small-molecule microarray, 635/667 nm fluorescence, primary screen (AID 1153).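 Also: score merges spot fluorescence with signal-to-noise ratio from the scanned slide images.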 Particulars: higher = more signal.
The nature of assay [3]: plasmodial surface anion channel blockers, osmotic lysis – cell-based, P. falciparum Indochina, OD700, 1 h, primary screen (AID 1154). Particulars: P. falciparum Indochina infected RBC osmotic lysis, higher = more signal, called active from +8 up or from −8 down.
Assay [4] is described as follows: plasmodial surface anion channel blockers, osmotic lysis – cell-based, P. falciparum Indochina, OD700, 2 h, primary screen (AID 1155).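 Also: lysis reports solute entry through the parasite surface anion channel PSAC.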 Particulars: P. falciparum Indochina infected erythrocytes, higher = more signal, called active from +8 up or from −8 down.
The nature of assay [5]: changes in parasitized red cell lysis, either direction – P. falciparum Indochina, OD700, 3 h, PSAC antagonist project, primary screen (AID 1156). Particulars: P. falciparum-infected erythrocytes, osmotic lysis, higher = more signal, called active from +8 up or from −8 down.
Assay [6] in a line: plasmodial surface anion channel blockers, osmotic lysis – cell-based, P. falciparum Indochina, OD700, 18 h, primary screen (AID 1157). Particulars: P. falciparum Indochina infected erythrocytes, osmotic lysis OD700, 18 h; higher = more signal, called active from +8 up or from −8 down.
Assay [7] is described as follows: S6 kinase pathway phospho-S6 level changes – cell-based, A549, cytoblot, luminescence, serum-stimulated, primary screen (AID 1158).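 Also: serum-stimulated A549 lung adenocarcinoma cells; signal is phosphorylated S6 detected by cytoblot immunostaining with HRP secondary.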 Particulars: 5 h, higher = more signal.
In assay [8] the target is NADPH oxidase 2 (Homo sapiens) (UniProt P04839). The experiment in a line: compounds shifting NOX2 Amplex Red fluorescence – cell-based, HEK293-NOX2, PMA-stimulated, NOX inhibitor project, primary screen (AID 1159). Also: test concentration not given here. Particulars: 45 min, higher = more signal, called active from +8 up or from −8 down.
For assay [9], the target named is NADPH oxidase 4 (Homo sapiens) (UniProt Q9NPH5). The experiment in a line: compounds shifting NOX4 Amplex Red fluorescence – cell-based, HEK293-NOX4, tetracycline-induced, NOX inhibitor project, primary screen (AID 1160). Particulars: HEK293-NOX4, Amplex Red H2O2 fluorescence, 45 min; higher = more signal, called active from +8 up or from −8 down.
Assay [10] concerns the target NADPH oxidase 5 (Homo sapiens) (UniProt Q96PH1). Description: compounds shifting NOX5 Amplex Red fluorescence – cell-based, HEK293-NOX5, NOX inhibitor project, primary screen (AID 1161). Particulars: HEK293-NOX5, ionomycin, 45 min, higher = more signal.
The nature of assay [11]: compound effects on lung adenocarcinoma cell viability – A549, calcein-AM fluorescence, 48 h, basal, profiling panel (AID 1162). Also: test concentration not given here. Particulars: higher = more signal.
The nature of assay [12]: compound effects on differentiated 3T3-L1 adipocyte viability – cell-based, 3T3-L1 adipocytes, calcein-AM fluorescence, 48 h, basal, profiling panel (AID 1163). Also: test concentration not given here. Particulars: 3T3-L1 adipocytes viability, higher = more signal.
The nature of assay [13]: compound effects on hepatocellular carcinoma cell viability – HepG2, calcein-AM fluorescence, 48 h, basal, profiling panel (AID 1164). Also: test concentration not given here. Particulars: higher = more signal.
The nature of assay [14]: compound effects on multiple myeloma cell viability – MM1S, calcein-AM fluorescence, 48 h, basal, profiling panel (AID 1165).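 Also: viability of MM1S multiple myeloma cells under basal unstimulated conditions; test concentration not given here.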 Particulars: higher = more signal.
Assay [15] can be described thus: calcein-AM signal in unstimulated myeloma cells – cell-based, calcein-AM fluorescence, 48 h, PK04 Diversity Set, profiling panel (AID 1166).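 Also: cells grown under basal conditions without added stimulus; test concentration not given here.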 Particulars: RPMI8226 myeloma viability, higher = more signal.
A short description of assay [16]: JC-1 mitochondrial signal, unstimulated HepG2 cells – cell-based, JC-1 fluorescence, 24 h, 100 nL compound, profiling panel (AID 1167). Also: test concentration not given here. Particulars: HepG2 mitochondrial potential, higher = more signal.
A short description of assay [17]: JC-1 mitochondrial signal, unstimulated adipocytes – cell-based, JC-1 fluorescence, 3T3-L1 adipocytes, 24 h, 100 nL compound, profiling panel (AID 1168). Also: test concentration not given here. Particulars: JC-1 mitochondrial fluorescence, higher = more signal, called active from +8 up or from −8 down.
Assay [18] can be described thus: JC-1 mitochondrial signal, unstimulated myeloma cells – cell-based, JC-1 fluorescence, RPMI8226, 24 h, 100 nL compound, profiling panel (AID 1169). Also: test concentration not given here. Particulars: JC-1 mitochondrial potential fluorescence, higher = more signal.
Assay [19] is described as follows: JC-1 mitochondrial signal, unstimulated MM1S myeloma – cell-based, JC-1 fluorescence, 24 h, 100 nL compound, profiling panel (AID 1170). Also: test concentration not given here. Particulars: MM1S mitochondrial potential, higher = more signal.
Assay [20] is described as follows: resazurin metabolic signal in A549 cells – cell-based, resazurin fluorescence, 24 h, PK04 Diversity Set, profiling panel (AID 1171). Also: test concentration not given here. Particulars: A549 viability, higher = more signal, called active from +8 up or from −8 down. (In general: The colour change of resazurin is a common sign of viable cells or microbes.)

Sequence of NADPH oxidase 5 (Homo sapiens) (Q96PH1 whole entry, looked up): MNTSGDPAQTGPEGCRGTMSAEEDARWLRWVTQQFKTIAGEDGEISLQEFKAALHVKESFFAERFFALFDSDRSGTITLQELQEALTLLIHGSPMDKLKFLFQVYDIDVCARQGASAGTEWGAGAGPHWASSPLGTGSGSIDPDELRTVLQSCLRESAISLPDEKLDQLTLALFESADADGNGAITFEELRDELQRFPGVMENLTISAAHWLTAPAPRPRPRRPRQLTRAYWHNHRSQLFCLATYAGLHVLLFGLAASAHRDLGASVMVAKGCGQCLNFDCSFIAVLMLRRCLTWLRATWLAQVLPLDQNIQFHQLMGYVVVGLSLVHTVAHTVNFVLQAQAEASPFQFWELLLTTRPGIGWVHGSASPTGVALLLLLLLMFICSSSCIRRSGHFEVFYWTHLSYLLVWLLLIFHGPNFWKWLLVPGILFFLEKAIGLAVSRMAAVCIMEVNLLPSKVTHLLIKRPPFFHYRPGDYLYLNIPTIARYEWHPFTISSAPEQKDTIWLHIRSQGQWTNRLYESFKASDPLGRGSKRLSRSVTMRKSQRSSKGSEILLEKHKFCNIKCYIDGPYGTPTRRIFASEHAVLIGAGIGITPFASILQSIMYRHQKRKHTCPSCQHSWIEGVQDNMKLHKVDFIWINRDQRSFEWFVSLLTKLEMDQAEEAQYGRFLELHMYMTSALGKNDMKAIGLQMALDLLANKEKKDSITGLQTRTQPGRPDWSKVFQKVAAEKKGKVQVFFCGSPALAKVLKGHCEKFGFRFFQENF
Sequence of NADPH oxidase 4 (Homo sapiens) (Q9NPH5 whole entry, looked up): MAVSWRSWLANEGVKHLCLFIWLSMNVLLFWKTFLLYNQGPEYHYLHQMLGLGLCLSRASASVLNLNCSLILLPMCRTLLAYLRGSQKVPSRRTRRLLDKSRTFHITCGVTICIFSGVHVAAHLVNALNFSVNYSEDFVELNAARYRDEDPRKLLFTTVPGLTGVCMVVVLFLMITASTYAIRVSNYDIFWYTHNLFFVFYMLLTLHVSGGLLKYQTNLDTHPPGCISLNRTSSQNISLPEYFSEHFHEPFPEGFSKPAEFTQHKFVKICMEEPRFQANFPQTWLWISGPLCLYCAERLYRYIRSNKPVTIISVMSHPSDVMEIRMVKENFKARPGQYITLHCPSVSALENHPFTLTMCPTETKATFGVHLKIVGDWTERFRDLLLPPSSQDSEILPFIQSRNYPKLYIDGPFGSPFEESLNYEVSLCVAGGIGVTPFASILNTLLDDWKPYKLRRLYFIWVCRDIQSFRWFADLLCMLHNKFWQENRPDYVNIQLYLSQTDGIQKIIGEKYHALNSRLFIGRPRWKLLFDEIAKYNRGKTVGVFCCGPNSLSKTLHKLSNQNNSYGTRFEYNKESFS
Sequence of NADPH oxidase 2 (Homo sapiens) (P04839 whole entry, looked up): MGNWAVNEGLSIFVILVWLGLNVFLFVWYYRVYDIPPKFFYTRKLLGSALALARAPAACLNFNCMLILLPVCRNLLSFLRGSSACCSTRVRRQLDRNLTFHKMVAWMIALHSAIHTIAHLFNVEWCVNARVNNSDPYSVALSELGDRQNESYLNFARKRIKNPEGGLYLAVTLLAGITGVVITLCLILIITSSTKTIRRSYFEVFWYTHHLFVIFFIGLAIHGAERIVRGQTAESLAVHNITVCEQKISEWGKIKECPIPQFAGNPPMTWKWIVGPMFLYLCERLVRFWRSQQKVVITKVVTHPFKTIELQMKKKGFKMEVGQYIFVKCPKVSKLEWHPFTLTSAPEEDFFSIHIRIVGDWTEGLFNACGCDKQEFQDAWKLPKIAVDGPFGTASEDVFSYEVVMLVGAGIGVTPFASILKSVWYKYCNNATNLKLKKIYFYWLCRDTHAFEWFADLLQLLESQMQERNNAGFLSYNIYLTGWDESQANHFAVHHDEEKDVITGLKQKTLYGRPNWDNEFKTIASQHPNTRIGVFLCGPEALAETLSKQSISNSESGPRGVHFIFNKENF

With `O=C(CS)NCCCCCCNC(=O)[C@@H]1C[C@@H]2C(=O)NCC(=O)N2[C@@H]1c1ccc(O)cc1`, the z-score in assay [1] was 1.58 (inactive); in assay [3] it was 2.54 (inactive); in [4], -0.164 (inactive); in assay [5] it was 1.62 (inactive); in assay [6] it was -1.41 (inactive); in assay [7], 2.85. Moreover, the z-score in assay [8] is 0.266 (inactive); in assay [9], 0.147 (inactive); in assay [10], 1.51; in assay [11], 0.622; in assay [12], 0.182; in assay [13], 0.435. Further, the z-score was 0.21 in [14]; 1.06 in assay [15]; 0.677 in assay [16]; 0.138 (inactive) in assay [17]; 0.391 in assay [18]; -0.386 in [19]. Moreover, the z-score in assay [20] is -0.746 (inactive). In [2], this molecule displayed a composite z-score of 0.0341.
Turning to `CCC(CC)C(O)C1C=CC2C(=O)N(c3ccccc3)C(=O)C2N1Nc1ccc([N+](=O)[O-])cc1` (stereo not given), the z-score in [1] is -0.639 (inactive); in [3] it was 6.6 (inactive); in assay [4] it was 0.997 (inactive); in assay [5], 0.136 (inactive); in assay [6], 0.507 (inactive); in assay [7], -0.469. The z-score in [8] is -0.272 (inactive); in assay [9] it was -0.44 (inactive); in assay [10], -1.03; in assay [11], -0.878; in assay [12] it was -1.13; in [13], -0.172. In addition, the z-score in [14] was 0.486; in assay [15] it was -1.23; in assay [16] it was -2.25; in [17], -1.37 (inactive); in assay [18], 0.523; in [19], -1.6. In addition, the z-score in [20] is -0.517 (inactive). Further, in assay [2], the composite z-score is 0.342.
For `COCCOC(=O)N1C(=O)[C@@]2(c3ccccc31)[C@H](c1ccc(OCCO)cc1)N1[C@H](c3ccccc3)[C@H](c3ccccc3)OC(=O)[C@H]1[C@@H]2C(=O)N1CCCCCCC1`, the z-score in assay [1] was -0.906 (inactive); in assay [3] it was 22.8 (active); in assay [4], 7.62 (inactive); in assay [5], 0.586 (inactive); in [6], 1.64 (inactive); in [7], -0.0785. Moreover, the z-score in assay [8] is 0.918 (inactive); in assay [9] it was 0.901 (inactive); in assay [10], 1.33; in [11], 0.246; in [12], 0.0203; in assay [13], 0.0373. In addition, the z-score in [14] was -2.74; in assay [15], -0.846; in assay [16] it was -0.0288; in assay [17], -3.41 (inactive); in assay [18], -0.345; in assay [19], -0.899. Further, the z-score in assay [20] was 0.0556 (inactive). In assay [2], this molecule had a composite z-score of 2.77.
`CCCCCCCCCCC(O)C1C=CC2C(=O)N(c3ccccc3)C(=O)C2N1Nc1ccccc1F` (stereo not given): the z-score in assay [1] is -1.43 (inactive); in assay [3], 2.64 (inactive); in assay [4], 1.45 (inactive); in assay [5] it was -0.518 (inactive); in [6], 1.91 (inactive); in assay [7], -0.827. Besides, the z-score in assay [8] is -0.534 (inactive); in [9] it was 0.101 (inactive); in assay [10] it was -1.24; in [11], 0.059; in [12], -0.849; in [13], -0.016. Moreover, the z-score is -0.598 in assay [14]; -0.105 in [15]; -0.777 in assay [16]; -0.45 (inactive) in assay [17]; -0.415 in assay [18]; -0.193 in assay [19]. Also, the z-score in assay [20] is 0.162 (inactive). For the same molecule, the composite z-score in assay [2] is 0.145.
